Values joined by “and” are separate entries in the source; they are usually repeats but may differ in a detail not shown here. Equal entries are not always repeated. Compounds without any hit were thinned out: in the full panel of roughly 79,000, 15% have a hit. Some structures have more than one record in an assay (separate samples or runs), and their calls can disagree. Active and inactive are the calls of the source. Cut-off read from the data, not from the text of the source: active = growth inhibition above about 70%; inactive = the rest.

A short description of assay [1]: NCI Yeast Anticancer Drug Screen. Data for the rad50 strain (AID 155).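 Note: 0% = growth of vehicle-only cultures of the same strain.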 The note with it: S. cerevisiae rad50 strain growth inhibition, stronger effect = higher value. A digest of the protocol:
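Vehicle-treated cultures provide the reference for the growth inhibition reported for compound-exposed, repair-deficient yeast.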

A short description of assay [2]: NCI Yeast Anticancer Drug Screen. Data for the mec2-1 strain (AID 157). To be noted: S. cerevisiae mec2-1 strain, stronger effect = higher value. A digest of the protocol:
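Each compound was tested on mec2-1 yeast, a strain altered in DNA damage repair or cell cycle control. Growth inhibition is reported relative to vehicle.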

Assay [3] can be described thus: NCI Yeast Anticancer Drug Screen. Data for the sgs1 mgt1 strain (AID 161).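 Note: 0% = growth of cultures given vehicle only.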 The note with it: S. cerevisiae sgs1 mgt1 strain, stronger effect = higher value. A digest of the protocol: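 Inhibition of yeast growth, normalised to vehicle-treated controls, is reported for a strain bearing genetic alterations in DNA damage repair.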
The nature of assay [4]: NCI Yeast Anticancer Drug Screen. Data for the cln2 rad14 strain (AID 165).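 Note: 0% = growth equal to vehicle treated cultures.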 The note with it: S. cerevisiae cln2 rad14 strain, stronger effect = higher value. A digest of the protocol: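 Test compounds were added to cln2 rad14 yeast cultures; inhibition of growth was then determined by comparison with vehicle treatment.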
Assay [5] is described as follows: NCI Yeast Anticancer Drug Screen. Data for the bub3 strain (AID 167). The note with it: S. cerevisiae bub3 mutant strain, stronger effect = higher value. A digest of the protocol: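 Mutant yeast screening strain plus compound; vehicle-treated cultures serve as the 0% inhibition reference.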
Assay [6] can be described thus: NCI Yeast Anticancer Drug Screen. Data for the mlh1 rad18 strain (AID 175). The note with it: S. cerevisiae mlh1 rad18 strain growth inhibition, stronger effect = higher value. A digest of the protocol:
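Inhibition values reflect reduced growth of mutant yeast versus vehicle-treated controls following compound exposure; the mutations affect DNA damage repair.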

The mark [7] stands for this setting: at 5.0 µM (retest, dose inferred, filed as 0.5).
The mark [8] stands for this setting: at 50.0 µM (retest, dose inferred, filed as 5.0).

For the compound `[O]=[Sb]([OH])([OH])[c]1ccccc1`, the growth inhibition in assay [1] (setting [7]) is 95% (active); in assay [1] (setting [8]), 98% (active); in assay [1] (at 50.0 µM) it was 99.5% (active) and -13.8% (inactive); in assay [2] (setting [7]), 91% (active); in assay [2] (setting [8]), 99% (active); in assay [2] (at 50.0 µM), 99.5% (active) and -26.9% (inactive). Besides, the growth inhibition in assay [3] (setting [7]) is 94% (active); in assay [3] (setting [8]) it was 99% (active); in assay [3] (at 50.0 µM), 99.2% (active) and 28.1% (inactive); in assay [4] (setting [7]), 94% (active); in assay [4] (setting [8]), 98% (active); in assay [4] (at 50.0 µM), 99.4% (active) and 23% (inactive). For the same compound, the growth inhibition is 93% (active) in assay [5] (setting [7]); 98% (active) in assay [5] (setting [8]); 99.3% (active) and 17.1% (inactive) in assay [5] (at 50.0 µM); 94% (active) in assay [6] (setting [7]); 98% (active) in assay [6] (setting [8]); 99.2% (active) and 6.5% (inactive) in assay [6] (at 50.0 µM).
With `O=C1c2ccccc2-c2cccc3cccc1c23`, the growth inhibition in assay [1] (setting [7]) is 3% (inactive); in assay [1] (setting [8]), -52% (inactive); in assay [1] (at 50.0 µM), -13.8% (inactive) and 32.1% (inactive); in assay [2] (setting [7]) it was -12% (inactive); in assay [2] (setting [8]) it was -26% (inactive); in assay [2] (at 50.0 µM) it was 4.65% (inactive) and 0.55% (inactive). Also, the growth inhibition in assay [3] (setting [7]) is -9% (inactive); in assay [3] (setting [8]) it was -40% (inactive); in assay [3] (at 50.0 µM), -14.2% (inactive) and -19.6% (inactive); in assay [4] (setting [7]) it was -6% (inactive); in assay [4] (setting [8]) it was -17% (inactive); in assay [4] (at 50.0 µM) it was -0.75% (inactive) and 63.6% (inactive). Further, the growth inhibition in assay [5] (setting [7]) is -15% (inactive); in assay [5] (setting [8]), -88% (inactive); in assay [5] (at 50.0 µM), -2.35% (inactive) and 10.1% (inactive); in assay [6] (setting [7]), -1% (inactive); in assay [6] (setting [8]), -39% (inactive); in assay [6] (at 50.0 µM) it was -6.8% (inactive) and 24.3% (inactive).
Regarding `CCCCC1C(=O)NC(=S)N(c2ccccc2)C1=O` (centres undefined), the growth inhibition is -4% (inactive) in assay [1] (setting [7]); -1% (inactive) in assay [1] (setting [8]); -1.75% (inactive) in assay [1] (at 50.0 µM); -3% (inactive) in assay [2] (setting [7]); 11% (inactive) in assay [2] (setting [8]); -1.25% (inactive) in assay [2] (at 50.0 µM). Also, the growth inhibition in assay [3] (setting [7]) was 3% (inactive); in assay [3] (setting [8]) it was 17% (inactive); in assay [3] (at 50.0 µM), 7.5% (inactive); in assay [4] (setting [7]), -2% (inactive); in assay [4] (setting [8]), -7% (inactive); in assay [4] (at 50.0 µM), 34.2% (inactive). In addition, the growth inhibition in assay [5] (setting [7]) was 0% (inactive); in assay [5] (setting [8]), 4% (inactive); in assay [5] (at 50.0 µM) it was 11.1% (inactive); in assay [6] (setting [7]) it was -9% (inactive); in assay [6] (setting [8]), 1% (inactive); in assay [6] (at 50.0 µM) it was 13.8% (inactive).
With `BrCc1ccc2ncccc2c1`, the growth inhibition was 5% (inactive) in assay [1] (setting [7]); 98% (active) in assay [1] (setting [8]); 98.5% (active) in assay [1] (at 50.0 µM); 4% (inactive) in assay [2] (setting [7]); 99% (active) in assay [2] (setting [8]); 98.9% (active) in assay [2] (at 50.0 µM). Also, the growth inhibition in assay [3] (setting [7]) is 6% (inactive); in assay [3] (setting [8]) it was 98% (active); in assay [3] (at 50.0 µM) it was 99% (active); in assay [4] (setting [7]), 11% (inactive); in assay [4] (setting [8]) it was 99% (active); in assay [4] (at 50.0 µM), 98.5% (active). Moreover, the growth inhibition in assay [5] (setting [7]) is 3% (inactive); in assay [5] (setting [8]) it was 99% (active); in assay [5] (at 50.0 µM), 99% (active); in assay [6] (setting [7]), 1% (inactive); in assay [6] (setting [8]) it was 99% (active); in assay [6] (at 50.0 µM) it was 98.5% (active).
As for `COc1ccc(/C=C/[N+](=O)[O-])c(OC)c1OC`, the growth inhibition in assay [1] (setting [7]) was 43% (inactive); in assay [1] (setting [8]), 50% (inactive); in assay [1] (at 50.0 µM) it was 84.5% (active); in assay [2] (setting [7]) it was 52% (inactive); in assay [2] (setting [8]), 55% (inactive); in assay [2] (at 50.0 µM) it was 92.5% (active). In addition, the growth inhibition in assay [3] (setting [7]) was 48% (inactive); in assay [3] (setting [8]), 100% (active); in assay [3] (at 50.0 µM), 93.2% (active); in assay [4] (setting [7]) it was 50% (inactive); in assay [4] (setting [8]), 99% (active); in assay [4] (at 50.0 µM), 54% (inactive). Moreover, the growth inhibition was 69% (inactive) in assay [5] (setting [7]); 99% (active) in assay [5] (setting [8]); 91.8% (active) in assay [5] (at 50.0 µM); 39% (inactive) in assay [6] (setting [7]); 48% (inactive) in assay [6] (setting [8]); 87.8% (active) in assay [6] (at 50.0 µM).
Consider `[Cl][Hg].c1ccc([As]c2ccc(-c3ccccc3)cc2)cc1` (centres undefined), for which the growth inhibition in assay [1] (setting [7]) was 99% (active); in assay [1] (setting [8]) it was 90% (active); in assay [1] (at 50.0 µM), 99% (active); in assay [2] (setting [7]) it was 99% (active); in assay [2] (setting [8]), 92% (active); in assay [2] (at 50.0 µM), 99.4% (active). In addition, the growth inhibition was 100% (active) in assay [3] (setting [7]); 93% (active) in assay [3] (setting [8]); 99.2% (active) in assay [3] (at 50.0 µM); 99% (active) in assay [4] (setting [7]); 91% (active) in assay [4] (setting [8]); 99% (active) in assay [4] (at 50.0 µM). Further, the growth inhibition was 99% (active) in assay [5] (setting [7]); 92% (active) in assay [5] (setting [8]); 98.5% (active) in assay [5] (at 50.0 µM); 100% (active) in assay [6] (setting [7]); 92% (active) in assay [6] (setting [8]); 99% (active) in assay [6] (at 50.0 µM).
Take `C/C(=C\c1ccc2c(c1)OCO2)[N+](=O)[O-]`: the growth inhibition in assay [1] (setting [7]) was 93% (active); in assay [1] (setting [8]), 98% (active); in assay [1] (at 50.0 µM), 98.2% (active); in assay [2] (setting [7]) it was 7% (inactive); in assay [2] (setting [8]), 100% (active); in assay [2] (at 50.0 µM), 73.5% (active). Besides, the growth inhibition is 16% (inactive) in assay [3] (setting [7]); 97% (active) in assay [3] (setting [8]); 83.4% (active) in assay [3] (at 50.0 µM); -6% (inactive) in assay [4] (setting [7]); 99% (active) in assay [4] (setting [8]); 40.1% (inactive) in assay [4] (at 50.0 µM). The growth inhibition in assay [5] (setting [7]) was 10% (inactive); in assay [5] (setting [8]), 96% (active); in assay [5] (at 50.0 µM), 51% (inactive); in assay [6] (setting [7]), 11% (inactive); in assay [6] (setting [8]) it was 99% (active); in assay [6] (at 50.0 µM), 70.8% (active).
Regarding `Oc1c(Cl)c(Cl)c(Cl)c(Cl)c1Cl.[Cu+2]`, the growth inhibition was 23% (inactive) in assay [1] (setting [7]); 98% (active) in assay [1] (setting [8]); 88.5% (active) in assay [1] (at 50.0 µM); 18% (inactive) in assay [2] (setting [7]); 99% (active) in assay [2] (setting [8]); 89.8% (active) in assay [2] (at 50.0 µM). For the same compound, the growth inhibition in assay [3] (setting [7]) was 31% (inactive); in assay [3] (setting [8]) it was 98% (active); in assay [3] (at 50.0 µM) it was 81% (active); in assay [4] (setting [7]), 8% (inactive); in assay [4] (setting [8]) it was 99% (active); in assay [4] (at 50.0 µM) it was 92.8% (active). Also, the growth inhibition in assay [5] (setting [7]) was 11% (inactive); in assay [5] (setting [8]), 97% (active); in assay [5] (at 50.0 µM), 89.5% (active); in assay [6] (setting [7]) it was 15% (inactive); in assay [6] (setting [8]) it was 96% (active); in assay [6] (at 50.0 µM), 88.6% (active).

(Values after PubChem BioAssay (NCI).)
